# Reference: article PMC4336329 (PLoS ONE, 2015)
# Among all 310,000 compounds or so, about 14,000 (4.5%) showed an effect of 50% or more. Effects have a minus sign here. Many of the other results were omitted from the sample, so strong results are more common in it than they were.
# Biological target: human ether-à-go-go-related gene (hERG) potassium channel (human, UniProt Q12809)
# Assay: primary screen, population patch clamp on CHO cells stably expressing hERG; higher = less effect of the substance
# 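Also: peak tail current of the secondary pulse compared with the same well before compound.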
# Chain of human ether-à-go-go-related gene (hERG) potassium channel (Q12809 whole entry, looked up): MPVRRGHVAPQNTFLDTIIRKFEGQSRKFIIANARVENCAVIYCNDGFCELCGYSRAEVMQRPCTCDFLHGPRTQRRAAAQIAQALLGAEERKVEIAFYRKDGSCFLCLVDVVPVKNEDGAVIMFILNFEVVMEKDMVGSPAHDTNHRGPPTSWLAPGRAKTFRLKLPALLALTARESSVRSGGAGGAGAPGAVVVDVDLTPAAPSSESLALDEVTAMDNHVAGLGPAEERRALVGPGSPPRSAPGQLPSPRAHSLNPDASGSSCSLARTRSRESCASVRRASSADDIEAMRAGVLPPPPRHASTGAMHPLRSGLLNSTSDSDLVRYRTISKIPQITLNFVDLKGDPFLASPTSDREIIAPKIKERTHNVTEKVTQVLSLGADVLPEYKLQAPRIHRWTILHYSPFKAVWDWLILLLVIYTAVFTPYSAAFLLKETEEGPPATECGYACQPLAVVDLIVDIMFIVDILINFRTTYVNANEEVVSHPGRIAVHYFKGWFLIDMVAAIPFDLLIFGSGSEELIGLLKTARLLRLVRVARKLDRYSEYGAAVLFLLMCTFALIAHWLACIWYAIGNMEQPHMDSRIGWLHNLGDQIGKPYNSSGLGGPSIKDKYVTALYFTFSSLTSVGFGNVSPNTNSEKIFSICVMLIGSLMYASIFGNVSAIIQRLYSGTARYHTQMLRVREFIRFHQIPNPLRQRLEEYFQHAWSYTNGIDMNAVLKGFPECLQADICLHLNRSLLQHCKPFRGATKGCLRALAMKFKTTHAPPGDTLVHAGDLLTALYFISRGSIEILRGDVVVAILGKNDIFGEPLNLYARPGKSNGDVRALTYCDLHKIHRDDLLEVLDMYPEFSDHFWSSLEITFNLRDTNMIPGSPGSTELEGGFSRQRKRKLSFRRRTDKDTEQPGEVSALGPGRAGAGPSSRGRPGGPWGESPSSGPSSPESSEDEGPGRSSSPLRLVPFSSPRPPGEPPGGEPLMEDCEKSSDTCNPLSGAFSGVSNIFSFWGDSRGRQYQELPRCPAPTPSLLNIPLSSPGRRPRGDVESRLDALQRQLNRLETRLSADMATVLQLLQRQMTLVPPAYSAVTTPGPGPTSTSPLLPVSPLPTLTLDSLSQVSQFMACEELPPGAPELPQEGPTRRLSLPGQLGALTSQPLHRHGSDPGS
row,SMILES,"hERG current change (%, negative = inhibition) at 10uM"
1,O=C(Nc1ccc(C(F)(F)F)cc1)C1CCN(c2cnccn2)CC1,-12.5%
2,CCOc1ccc(-n2cnnn2)cc1S(=O)(=O)N1CCCCC1,-10.1%
3,COc1ccc(C(=O)C[n+]2ccc3c(c2)nnn3-c2ccccc2)cc1.[Br-],-60.5%
4,Cc1occc1-c1nnc(SCC(=O)Nc2nccs2)n1CCc1ccccc1,-60.3%
5,COc1ccc(CCC(=O)NCc2cn3ccccc3n2)cc1,-2.46%
6,S=c1[nH]nc(-c2ccc(Cl)cc2)n1/N=C/C=C/c1ccco1,15.3%
7,CCOC(=O)CNC(=O)CSc1nc2cccnc2n1CC,-7.04%
8,CCCc1cc2c(cc1NC(=O)c1ccc(C(C)(C)C)cc1)OCO2,-13.8%
9,Cc1ccc(NC(=O)c2nc(S(=O)(=O)Cc3ccccc3C)ncc2Cl)cc1C,2.81%
10,CNC(=O)CN1C(=O)c2cccc3cccc1c23,10.3%
11,CCOCCCNC(=O)c1cc(Nc2ccc(OC)cc2OC)nc2ccccc12,-7.58%
12,CC1(C)CC(=O)C=C(NCCN2CCN(C(=O)Nc3ccc(Cl)c(Cl)c3)CC2)C1,-24%
13,CN1CCN(c2ccc([N+](=O)[O-])c(Sc3nncn3C)c2)CC1,-9.71%
14,CN1C(C(=O)NCc2ccccc2)CC2Cn3c(nc4cc(Cl)c(Cl)cc43)C21 (centres unmarked),-65.6%
15,CCN(C(=O)c1ccco1)c1nc(-c2ccc(OC)cc2)cs1,8.13%
16,CN1CCc2nc(SCc3cccc(Br)c3)c(C#N)cc2C1,-11.7%
17,O=C(Cn1c(=O)oc2cc(S(=O)(=O)NCc3ccccc3)ccc21)N1CCCC1,15.2%
18,COCCn1c(C)cc(C(=O)COC(=O)c2cncc(Br)c2)c1C,-31.3%
19,COc1cccc(CN(C)C(=O)c2cc(COc3ccc(-n4cncn4)cc3)on2)c1,-79.9%
20,O=C(N/N=C/c1ccoc1)c1ccccc1Br,16.9%
21,O=C(NC(=S)N1CCN(c2ccc(Cl)cc2[N+](=O)[O-])CC1)c1ccco1,-68.4%
22,Cc1nc2c(C)cccn2c(=O)c1NC(=O)c1ccc(Br)o1,5.14%
23,COc1cccc(NC(=O)Cc2cccs2)c1,14.4%
24,COc1ccc(/C=N/NC(=O)c2cccnc2)cc1CN1CCOCC1,13.6%
25,CC(Nc1ccc(F)cc1)=[N+](C)CCNS(=O)(=O)c1ccc(Cl)cc1.[I-],-68.4%
26,Cc1c(C(=O)C(=O)NCCc2ccc(S(N)(=O)=O)cc2)c2ccccc2n1C,-13.4%
27,O=C(CCc1nnc2n(Cc3ccc(F)cc3)c(=O)c3ccccc3n12)N1CCN(c2ccccn2)CC1,-79.2%

row,SMILES,"hERG current change (%, negative = inhibition) at 10uM"
1,CCC(=O)N1CCc2cc(OC)c(OC)cc2C1COc1ccc(C(=O)OC)cc1 (centres unmarked),-1.37%
2,CN(C)CCOc1ccccc1C(C)(C)C.O=C(O)C(=O)O,5.47%
3,Cc1ccc(-c2noc(-c3ccccc3C(=O)NCC3CCCO3)n2)cc1 (centres unmarked),-18.6%
4,S=C(Nc1ccccc1)NC1CCN(Cc2ccccc2)CC1,-39.6%
5,CCOCCCN(C(=O)c1snc(C(N)=O)c1N)C(C(=O)NC(C)(C)C)c1ccc(Cl)cc1 (centres unmarked),-33.1%
6,c1cc(OCCCN2CCCCC2)ccc1CN1CCCCC1,14.1%
7,Cc1nn(-c2nc3ccccc3[nH]2)c(N)c1-c1ccccc1,0.295%
8,CCN(CC)C(=O)N1CCc2ccccc21,0.177%
9,CCc1nnc(NC(=O)CN2CCN(Cc3ccc(C)cc3)CC2)s1,-57.6%
10,COc1ccc(NC(=O)C(=O)N/N=C/c2cccnc2)c(OC)c1,21.3%
11,CCN(CC)c1nc(C)nc2c1sc(=S)n2C,-1.82%
12,CCCCCn1c(=NC(=O)c2cccnc2)c(C#N)cc2c(=O)n3cccc(C)c3nc21,-54.8%
13,O=C(N/C(=C/c1ccc(Br)cc1)C(=O)N1CCCCC1)c1ccccc1F,-40.7%
14,CCCCn1c(SCc2nnc(-c3ccccc3)o2)nc2c1c(=O)n(C)c(=O)n2C,-56%
15,CCCCC(=O)Nc1cccc(NC(=O)c2ccc3c(c2)OCO3)c1,6.43%
16,CCC(=O)Nc1ccccc1C(=O)OCC(=O)c1ccccc1,-28.1%
17,O=S(=O)(c1ccc(Cl)cc1)N1CCCN(c2nc3ccc(Cl)cc3s2)CC1,11.8%
18,COc1cc(Cl)ccc1OCc1cc(C(=O)N(C)CC2CCCCO2)no1 (centres unmarked),-18.7%
19,CCCc1[nH]nc2c1C(c1ccc(OC)c(Cn3nnc4ccccc43)c1)C(C#N)=C(N)O2 (centres unmarked),-29.1%
20,COc1ccc(CCNC(=O)C(CC(C)C)NC(N)=O)cc1 (centres unmarked),9.22%
21,CCOC(=O)c1c(C)[nH]c(C)c1S(=O)(=O)NC(CC)CN1CCOCC1 (centres unmarked),7.32%
22,COc1ccc(/C=C(\NC(=O)c2ccccc2)C(=O)N/N=C/c2cccnc2)cc1,-5.03%
23,OCCC1CN(Cc2ccc3c(c2)CCO3)CCN1Cc1ccc(F)cc1 (centres unmarked),-72.9%
24,Cc1ccc(C)c(S(=O)(=O)N2CCN(C(=O)CCc3nc4ccccc4c(=O)[nH]3)CC2)c1,-47.1%
25,CCOC(=O)C1=C(C)NC(=O)/C1=C\N(C)C,19%
26,COc1ccc(OCC(=O)N(Cc2ccc(C)o2)C2CCS(=O)(=O)C2)cc1 (centres unmarked),-19.5%
